This is an account of results in PubChem BioAssay (NCATS).

Records with an inconclusive call do not appear. The source made the active and inactive calls. The call rests on the fitted dose curve; in most records, active means well fitted cell-killing curve with a large enough effect; inconclusive means small, poorly fitted or top-dose-only effect, or effect the other way; inactive means no such curve, though single readings can be large or run the other way.
Potency means the concentration at half of the fitted maximal effect.

This assay is described as follows: Quantitative High-Throughput drug screen in 47 multiple myeloma cell lines against the NCATS MIPE library collection: PE2_PLB cell viability assay (AID 1919869). Further: nearly all actives have a fitted effect of over 35% in size.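 On viability (% of control): 100% = DMSO-only wells and 0% = cell-free media-only wells.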 The settings on record: PE2_PLB myeloma cells viability, ATP luminescence, 48 h; series mostly up to 45.8 µM; viability (% of control): at the top concentration. The gist of the method:
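Plated at 500 cells per well, myeloma lines received MIPE 4.0 compounds by pin tool. Following 48 h culture at 37 °C, CellTiter-Glo luminescence gave viability relative to DMSO and media-only controls.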
For the compound `COc1ccc2cc(-c3nc(-c4ccc(S(C)=O)cc4)[nH]c3-c3ccncc3)ccc2c1` (stereo not given), the Potency is 14.8 µM (active).

Consider `CNC(=O)c1ccccc1Sc1ccc2c(C=Cc3ccccn3)n[nH]c2c1`, for which the Potency is 20.9 µM (active).

`CC(C)C(=O)Nc1ncc(-c2cc(C(F)F)nn2-c2c(Cl)cccc2Cl)s1`: the Potency is 23.5 µM (active).

On to `CCOC(=O)C1=C(N)Oc2ccc(Br)cc2C1C(C#N)C(=O)OCC` (stereo not given), for which the Potency is 20.9 µM (active).

As for `O=C(O)[C@H]1O[C@H](Oc2cc3oc(-c4ccccc4)cc(=O)c3c(O)c2O)[C@H](O)[C@@H](O)[C@H]1O`, the “viability (% of control)” value is 98.5% (inactive).

As for `CC(C)=CC[C@@H](O)C1=CC(=O)c2c(O)ccc(O)c2C1=O`, the Potency was 0.264 µM (active).

Consider `Cc1ccccc1C(C(=O)NC1CCCCC1)N(C(=O)Cn1ccnc1C)c1cccc(F)c1` (stereo not given), for which the “viability (% of control)” value was 108% (inactive).

For the compound `CC(C)C(C)C=CC(C)C1CCC2C3=CC=C4CC(O)CCC4(C)C3CCC21C` (stereo not given), the “viability (% of control)” value was 116% (inactive).

With `CO[C@H]1C=CC=C(C)C(=O)NC2=CC(=O)C(NCCN(C)C)=C(C[C@@H](C)C[C@H](OC)[C@@H](O)[C@@H](C)C=C(C)[C@@H]1OC(N)=O)C2=O`, the Potency is 0.0935 µM (active).

Regarding `Clc1cc(Cl)cc(CNc2ncncc2-c2ccc3c(c2)OCO3)c1`, the Potency was 20.9 µM (active).

For the compound `CN1[C@@H]2CCC[C@@H]1CC(NC(=O)c1nn(C)c3ccccc13)C2` (stereo not given in full), the “viability (% of control)” value was 108% (inactive).

For `Cc1ccc(C(=O)Nc2cccc(C(F)(F)F)c2)cc1Nc1nc(-c2cccnc2)nc2c1cnn2C`, the Potency is 9.35 µM (active).

Regarding `CO[C@H]1C=CO[C@@]2(C)Oc3c(C)c(O)c4c(O)c(c5c(c4c3C2=O)NC2(CCN(CC(C)C)CC2)N=5)=NC(=O)C(C)=CC=C[C@H](C)[C@H](O)[C@@H](C)[C@@H](O)[C@@H](C)[C@H](OC(C)=O)[C@H]1C`, the “viability (% of control)” value is 115% (inactive).

For the compound `CC=CC(=O)N(CC)c1ccccc1C`, the “viability (% of control)” value is 115% (inactive).

As to `COc1cc2ncnc(Nc3ccc(F)c(Cl)c3)c2cc1OCCCN1CCOCC1`, the Potency was 13.6 µM (active).

For `O=c1cc(-c2cccc3c2Sc2ccccc2S3)oc(N2CCOCC2)c1`, the Potency was 18.7 µM (active).

For `Cc1c(O)cccc1C(=O)N[C@@H](CSc1ccccc1)[C@H](O)CN1C[C@H]2CCCC[C@@H]2C[C@@H]1C(=O)NC(C)(C)C`, the Potency is 26.4 µM (active).

For `O=C(CCCCCCC(=O)Nc1ccccc1)NO`, the Potency was 3.32 µM (active).

On to `Clc1ccc(C(c2ccc(Cl)cc2)n2cc[n+](CC(OCc3ccc(Cl)cc3Cl)c3ccc(Cl)cc3Cl)c2)cc1` (stereo not given), for which the Potency is 13.2 µM (active).

Regarding `O=C1C(Cl)=C(NCCN2CCOCC2)C(=O)c2ncccc21`, the Potency was 2.35 µM (active).

Turning to `CCC(=O)NC[C@H](Cc1ccc(OCCc2nc(-c3ccccc3)oc2C)cc1)NC(C)=CC(=O)c1ccc(C(F)(F)F)cc1`, the Potency was 11.8 µM (active).

On to `CC(=O)Nc1ccc([C@H](C)C(=O)Nc2ncc(C(C)C)s2)cc1`, for which the Potency is 2.35 µM (active).

Turning to `Oc1ccc(C2CCN(c3ccnc4ccccc34)CC2)cc1O`, the Potency was 16.6 µM (active).

Turning to `CS(=O)(=O)N(Cc1ccco1)CC(O)Cn1c2ccccc2c2ccccc21` (stereo not given), the Potency is 16.6 µM (active).

For `O=C1c2c(O)cc(O)cc2O[C@H](c2cc(O)c(O)c(O)c2)[C@H]1O`, the “viability (% of control)” value was 136% (inactive).

Regarding `CC1(C)CCC[C@@]2(C)[C@@H]1CC[C@@]1(C)OC(=O)C[C@H]21`, the “viability (% of control)” value is 98.3% (inactive).

For `c1cc(-c2sc(-c3ccncc3)c(-c3ccncc3)c2-c2ccncc2)ccn1`, the Potency was 14.8 µM (active).

On to `Clc1ccc(CCC(Cn2ccnc2)Sc2c(Cl)cccc2Cl)cc1` (stereo not given), for which the Potency is 20.9 µM (active).

As for `Oc1ccc(C2=Cc3ccc(O)cc3OC2)cc1`, the Potency was 9.35 µM (active).

In the case of `NC1=N[C@@]2(c3cc(NC(=O)c4ccc(F)cn4)ccc3F)COC[C@@H]2CS1`, the Potency was 23.5 µM (active).
